# From article PMC7862700, “An all-to-all approach to the identification of sequence-specific readers for epigenetic DNA modifications on cytosine”
# Tests used:
# Test in all cases: DAPPL (digital affinity profiling via proximity ligation, sequencing); 10 mM Tris-HCl pH 7.5, 50 mM NaCl, 1 mM DTT, 4% glycerol, room temperature, 30 min; GST-TFs on glutathione beads, 16-mer random dsDNA library, 0.1% formaldehyde crosslink after washing; high values mean tight binding
# FLI1 = biological target: T1, FLI1 (Homo sapiens, UniProt Q01543 1-452); details: protein: recombinant; tags: N-terminal GST; dsDNA, one strand shown
# T1 sequence: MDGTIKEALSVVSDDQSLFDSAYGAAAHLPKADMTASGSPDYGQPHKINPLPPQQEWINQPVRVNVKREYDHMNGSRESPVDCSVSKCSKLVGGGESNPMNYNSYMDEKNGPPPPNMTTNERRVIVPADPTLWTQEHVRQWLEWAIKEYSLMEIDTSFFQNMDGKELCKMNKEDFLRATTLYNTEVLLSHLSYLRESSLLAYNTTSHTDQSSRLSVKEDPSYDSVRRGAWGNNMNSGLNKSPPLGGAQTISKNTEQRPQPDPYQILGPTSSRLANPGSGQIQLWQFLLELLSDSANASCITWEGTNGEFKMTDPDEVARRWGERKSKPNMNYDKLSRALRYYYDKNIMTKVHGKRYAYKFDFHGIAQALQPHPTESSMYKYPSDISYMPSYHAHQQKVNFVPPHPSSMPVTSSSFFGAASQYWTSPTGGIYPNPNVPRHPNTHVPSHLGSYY
# In short: (§1)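 A tag-only sample was pooled with DNA-barcoded human transcription factors that had been expressed in yeast as GST fusions and captured on glutathione beads. The pools were incubated for 30 min at room temperature with 200 nmole of a random double-stranded 16-mer DNA library in Tris/NaCl/DTT/glycerol buffer, then washed, crosslinked with 0.1% formaldehyde, proximity-ligated (BsaI/T4 ligase, 1 h, 37 °C), PCR-amplified and sequenced on an Illumina NextSeq500. Binding signal is each hexamer's read frequency for a factor divided by its frequency for the tag-only sample.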
# ELK1 = biological target: T2, ELK1 (Homo sapiens, UniProt P19419 1-428); details: protein: recombinant; tags: N-terminal GST; dsDNA, one strand shown
# T2 sequence: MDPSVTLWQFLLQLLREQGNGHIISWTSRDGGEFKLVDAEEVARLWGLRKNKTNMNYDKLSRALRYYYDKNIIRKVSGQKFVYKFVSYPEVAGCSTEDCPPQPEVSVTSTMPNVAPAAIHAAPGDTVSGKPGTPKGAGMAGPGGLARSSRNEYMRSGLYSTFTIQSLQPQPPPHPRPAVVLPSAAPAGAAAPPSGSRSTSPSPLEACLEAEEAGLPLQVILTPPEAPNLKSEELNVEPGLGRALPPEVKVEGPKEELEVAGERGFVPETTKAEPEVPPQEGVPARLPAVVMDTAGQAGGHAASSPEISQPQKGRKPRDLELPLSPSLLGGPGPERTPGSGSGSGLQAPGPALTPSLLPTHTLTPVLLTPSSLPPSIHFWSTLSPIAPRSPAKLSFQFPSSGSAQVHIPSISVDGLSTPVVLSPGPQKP
# In short: as §1
# GABPA = biological target: T3, GABPA (Homo sapiens, UniProt Q06546 1-454); details: protein: recombinant; tags: N-terminal GST; dsDNA, one strand shown
# T3 sequence: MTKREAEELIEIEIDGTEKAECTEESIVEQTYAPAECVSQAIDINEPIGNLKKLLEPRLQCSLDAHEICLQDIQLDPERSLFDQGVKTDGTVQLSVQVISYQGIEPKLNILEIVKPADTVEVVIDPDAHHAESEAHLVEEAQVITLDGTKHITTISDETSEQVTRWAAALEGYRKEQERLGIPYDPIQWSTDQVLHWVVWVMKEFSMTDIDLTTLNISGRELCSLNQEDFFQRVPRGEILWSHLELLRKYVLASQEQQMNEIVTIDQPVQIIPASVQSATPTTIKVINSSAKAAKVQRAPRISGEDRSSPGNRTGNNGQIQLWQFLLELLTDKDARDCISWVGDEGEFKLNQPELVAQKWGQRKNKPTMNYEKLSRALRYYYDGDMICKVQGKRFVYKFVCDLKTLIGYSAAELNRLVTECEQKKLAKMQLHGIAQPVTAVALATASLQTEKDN
# In short: as §1
# ERG = biological target: T4, ERG (Homo sapiens, UniProt P11308 1-479); details: protein: recombinant; tags: N-terminal GST; dsDNA, one strand shown
# T4 sequence: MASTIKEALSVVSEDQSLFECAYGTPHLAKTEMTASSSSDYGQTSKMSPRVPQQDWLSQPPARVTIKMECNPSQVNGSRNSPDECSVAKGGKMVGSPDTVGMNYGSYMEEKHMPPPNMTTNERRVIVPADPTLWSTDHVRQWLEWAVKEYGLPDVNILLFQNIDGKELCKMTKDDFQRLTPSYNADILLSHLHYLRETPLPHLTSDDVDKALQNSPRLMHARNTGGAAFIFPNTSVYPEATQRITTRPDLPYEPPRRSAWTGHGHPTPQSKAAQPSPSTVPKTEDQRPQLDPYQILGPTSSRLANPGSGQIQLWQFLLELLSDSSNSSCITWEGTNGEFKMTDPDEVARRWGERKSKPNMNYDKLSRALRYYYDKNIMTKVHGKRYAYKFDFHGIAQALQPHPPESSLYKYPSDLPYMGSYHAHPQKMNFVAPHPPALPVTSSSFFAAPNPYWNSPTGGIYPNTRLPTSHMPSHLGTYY
# In short: as §1
# ELF1 = ELF1 (Homo sapiens, UniProt P32519 1-619); details: protein: recombinant; tags: N-terminal GST; dsDNA, one strand shown
# ELF1, sequence (P32519 whole entry): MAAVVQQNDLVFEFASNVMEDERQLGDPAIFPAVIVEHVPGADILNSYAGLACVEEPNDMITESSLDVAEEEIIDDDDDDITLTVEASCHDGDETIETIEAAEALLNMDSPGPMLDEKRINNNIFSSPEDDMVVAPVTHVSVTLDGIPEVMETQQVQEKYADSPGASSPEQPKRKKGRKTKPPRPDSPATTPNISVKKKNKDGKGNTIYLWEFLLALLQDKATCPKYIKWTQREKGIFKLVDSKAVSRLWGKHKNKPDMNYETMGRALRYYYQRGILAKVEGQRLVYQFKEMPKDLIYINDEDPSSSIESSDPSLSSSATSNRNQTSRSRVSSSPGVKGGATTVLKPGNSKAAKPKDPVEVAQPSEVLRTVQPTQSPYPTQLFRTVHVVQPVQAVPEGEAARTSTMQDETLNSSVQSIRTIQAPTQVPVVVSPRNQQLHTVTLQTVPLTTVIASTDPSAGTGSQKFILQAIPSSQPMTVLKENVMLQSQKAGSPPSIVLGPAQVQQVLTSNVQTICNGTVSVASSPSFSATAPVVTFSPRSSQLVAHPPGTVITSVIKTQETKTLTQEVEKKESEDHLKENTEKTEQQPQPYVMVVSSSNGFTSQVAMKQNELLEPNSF
# In short: as §1
# EHF = biological target: T5, EHF (Homo sapiens, UniProt Q9NZC4 1-300); details: protein: recombinant; tags: N-terminal GST; dsDNA, one strand shown
# T5 sequence: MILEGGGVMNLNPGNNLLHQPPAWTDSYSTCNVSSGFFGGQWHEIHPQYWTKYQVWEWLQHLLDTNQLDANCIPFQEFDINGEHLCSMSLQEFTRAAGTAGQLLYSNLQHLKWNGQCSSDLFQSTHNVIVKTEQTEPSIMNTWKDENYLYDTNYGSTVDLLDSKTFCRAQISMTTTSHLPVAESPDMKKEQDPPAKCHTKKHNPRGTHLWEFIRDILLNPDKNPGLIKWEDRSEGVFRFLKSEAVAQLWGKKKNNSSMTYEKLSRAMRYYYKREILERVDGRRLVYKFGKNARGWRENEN
# In short: as §1
# SPI1 = SPI1 (Homo sapiens, UniProt P17947 1-270); details: protein: recombinant; tags: N-terminal GST; dsDNA, one strand shown
# In short: as §1
# SPIB = SPIB (Homo sapiens, UniProt Q01892 1-262); details: protein: recombinant; tags: N-terminal GST; dsDNA, one strand shown
# SPIB, sequence (Q01892 whole entry): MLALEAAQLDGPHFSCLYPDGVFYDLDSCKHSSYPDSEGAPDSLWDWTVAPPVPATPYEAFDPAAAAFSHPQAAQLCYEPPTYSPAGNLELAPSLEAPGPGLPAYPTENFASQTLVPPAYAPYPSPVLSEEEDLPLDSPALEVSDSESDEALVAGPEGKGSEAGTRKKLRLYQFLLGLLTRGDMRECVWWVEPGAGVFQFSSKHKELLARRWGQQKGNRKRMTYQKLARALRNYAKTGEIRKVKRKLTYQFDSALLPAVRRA
# In short: as §1
# ELK3 = biological target: T6, ELK3 (Homo sapiens, UniProt P41970 1-407); details: protein: recombinant; tags: N-terminal GST; dsDNA, one strand shown
# T6 sequence: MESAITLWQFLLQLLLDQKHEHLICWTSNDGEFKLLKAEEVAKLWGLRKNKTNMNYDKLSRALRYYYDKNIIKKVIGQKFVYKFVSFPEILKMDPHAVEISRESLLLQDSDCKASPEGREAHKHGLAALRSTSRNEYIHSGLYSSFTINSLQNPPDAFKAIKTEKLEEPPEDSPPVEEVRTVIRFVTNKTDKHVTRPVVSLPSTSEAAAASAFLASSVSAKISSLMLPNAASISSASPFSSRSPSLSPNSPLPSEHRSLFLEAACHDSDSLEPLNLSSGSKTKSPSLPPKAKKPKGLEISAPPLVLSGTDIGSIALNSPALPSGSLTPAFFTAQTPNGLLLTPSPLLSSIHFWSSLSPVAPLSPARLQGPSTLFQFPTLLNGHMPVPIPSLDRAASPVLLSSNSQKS
# In short: as §1
# FEV = biological target: T7, FEV (Homo sapiens, UniProt Q99581 1-238); details: protein: recombinant; tags: N-terminal GST; dsDNA, one strand shown
# T7 sequence: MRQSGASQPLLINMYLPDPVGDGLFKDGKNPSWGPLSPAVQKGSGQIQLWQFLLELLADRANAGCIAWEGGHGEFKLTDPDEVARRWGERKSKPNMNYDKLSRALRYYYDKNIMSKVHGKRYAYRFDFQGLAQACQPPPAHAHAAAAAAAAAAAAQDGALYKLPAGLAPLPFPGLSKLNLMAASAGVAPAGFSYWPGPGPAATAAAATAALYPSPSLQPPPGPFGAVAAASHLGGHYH
# In short: as §1
# ETV5 = ETV5 (Homo sapiens, UniProt P41161 1-510); details: protein: recombinant; tags: N-terminal GST; dsDNA, one strand shown
# ETV5, sequence (P41161 whole entry): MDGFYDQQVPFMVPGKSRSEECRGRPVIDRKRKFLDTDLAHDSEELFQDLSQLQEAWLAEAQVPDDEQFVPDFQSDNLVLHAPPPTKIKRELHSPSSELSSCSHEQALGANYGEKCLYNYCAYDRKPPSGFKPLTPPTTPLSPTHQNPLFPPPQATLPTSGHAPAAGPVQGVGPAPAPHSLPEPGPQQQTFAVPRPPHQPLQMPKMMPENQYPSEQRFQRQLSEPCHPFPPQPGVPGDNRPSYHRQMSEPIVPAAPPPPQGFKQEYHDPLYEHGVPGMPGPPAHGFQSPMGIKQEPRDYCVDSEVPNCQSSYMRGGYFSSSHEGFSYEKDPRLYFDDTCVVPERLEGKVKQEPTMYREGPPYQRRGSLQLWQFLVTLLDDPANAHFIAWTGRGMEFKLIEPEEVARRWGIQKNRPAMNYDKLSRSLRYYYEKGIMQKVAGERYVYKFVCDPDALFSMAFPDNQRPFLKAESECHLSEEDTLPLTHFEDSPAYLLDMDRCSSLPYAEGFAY
# In short: as §1
# HSF1 = HSF1 (Homo sapiens, UniProt Q00613 1-529); details: protein: recombinant; tags: N-terminal GST; chain copies: 3; dsDNA, one strand shown
# HSF1, sequence (Q00613 whole entry): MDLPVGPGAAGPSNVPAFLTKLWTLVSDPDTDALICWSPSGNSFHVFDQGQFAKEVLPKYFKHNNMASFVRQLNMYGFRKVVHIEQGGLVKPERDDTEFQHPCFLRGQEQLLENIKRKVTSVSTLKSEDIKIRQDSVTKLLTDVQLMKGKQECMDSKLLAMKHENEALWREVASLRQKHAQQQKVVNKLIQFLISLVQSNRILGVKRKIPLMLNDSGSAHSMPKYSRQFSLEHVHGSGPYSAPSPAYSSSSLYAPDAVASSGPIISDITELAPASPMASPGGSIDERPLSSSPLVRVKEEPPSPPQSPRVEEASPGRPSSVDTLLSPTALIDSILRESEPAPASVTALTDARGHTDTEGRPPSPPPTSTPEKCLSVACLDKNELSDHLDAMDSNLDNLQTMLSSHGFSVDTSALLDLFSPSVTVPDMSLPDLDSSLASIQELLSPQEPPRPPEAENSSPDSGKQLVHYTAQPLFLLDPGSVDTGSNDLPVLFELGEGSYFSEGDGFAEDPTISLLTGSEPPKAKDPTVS
# In short: as §1
# SPIC = biological target: T8, SPIC (Homo sapiens, UniProt Q8N5J4 1-248); details: protein: recombinant; tags: N-terminal GST; dsDNA, one strand shown
# T8 sequence: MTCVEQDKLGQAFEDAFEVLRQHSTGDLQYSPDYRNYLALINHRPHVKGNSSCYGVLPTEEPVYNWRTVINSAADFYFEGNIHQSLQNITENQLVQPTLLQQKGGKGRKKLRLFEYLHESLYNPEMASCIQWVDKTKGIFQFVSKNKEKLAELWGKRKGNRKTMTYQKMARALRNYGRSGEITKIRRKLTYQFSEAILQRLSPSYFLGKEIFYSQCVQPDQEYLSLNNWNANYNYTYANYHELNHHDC
# In short: as §1
# ELF4 = ELF4 (Homo sapiens, UniProt Q99607 1-663); details: protein: recombinant; tags: N-terminal GST; dsDNA, one strand shown
# ELF4, sequence (Q99607 whole entry): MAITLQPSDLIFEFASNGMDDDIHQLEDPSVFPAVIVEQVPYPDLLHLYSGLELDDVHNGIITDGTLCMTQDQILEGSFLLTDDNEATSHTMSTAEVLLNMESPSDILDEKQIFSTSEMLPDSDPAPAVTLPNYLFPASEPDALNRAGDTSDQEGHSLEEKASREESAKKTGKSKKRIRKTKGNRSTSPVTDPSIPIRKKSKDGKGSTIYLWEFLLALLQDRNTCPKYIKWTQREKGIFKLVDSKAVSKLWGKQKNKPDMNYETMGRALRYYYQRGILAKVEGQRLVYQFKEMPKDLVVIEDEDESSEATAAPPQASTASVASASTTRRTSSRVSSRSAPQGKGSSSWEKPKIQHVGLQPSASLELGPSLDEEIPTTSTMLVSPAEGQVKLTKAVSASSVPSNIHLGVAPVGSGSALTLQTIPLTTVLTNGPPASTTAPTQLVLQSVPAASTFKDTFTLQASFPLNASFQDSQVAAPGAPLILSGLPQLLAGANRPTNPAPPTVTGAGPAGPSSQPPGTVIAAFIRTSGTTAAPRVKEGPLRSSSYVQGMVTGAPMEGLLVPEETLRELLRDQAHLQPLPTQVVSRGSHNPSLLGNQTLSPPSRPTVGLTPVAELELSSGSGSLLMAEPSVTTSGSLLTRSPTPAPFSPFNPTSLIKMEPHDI
# In short: as §1
# ELK4 = biological target: T9, ELK4 (Homo sapiens, UniProt P28324-2 1-405); details: protein: recombinant; tags: N-terminal GST; dsDNA, one strand shown
# T9 sequence: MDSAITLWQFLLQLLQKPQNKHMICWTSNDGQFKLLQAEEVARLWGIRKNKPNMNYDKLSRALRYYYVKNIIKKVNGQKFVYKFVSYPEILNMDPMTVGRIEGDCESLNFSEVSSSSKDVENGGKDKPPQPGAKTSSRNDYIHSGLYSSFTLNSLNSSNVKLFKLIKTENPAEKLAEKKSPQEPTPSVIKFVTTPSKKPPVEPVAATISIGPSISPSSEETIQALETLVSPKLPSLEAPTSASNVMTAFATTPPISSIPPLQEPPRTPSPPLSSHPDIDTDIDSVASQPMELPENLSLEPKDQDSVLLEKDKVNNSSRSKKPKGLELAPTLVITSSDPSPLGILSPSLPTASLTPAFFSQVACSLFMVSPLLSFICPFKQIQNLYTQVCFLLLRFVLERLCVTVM
# In short: as §1
# ETV2 = biological target: T10, ETV2 (Homo sapiens, UniProt O00321 1-342); details: protein: recombinant; tags: N-terminal GST; dsDNA, one strand shown
# T10 sequence: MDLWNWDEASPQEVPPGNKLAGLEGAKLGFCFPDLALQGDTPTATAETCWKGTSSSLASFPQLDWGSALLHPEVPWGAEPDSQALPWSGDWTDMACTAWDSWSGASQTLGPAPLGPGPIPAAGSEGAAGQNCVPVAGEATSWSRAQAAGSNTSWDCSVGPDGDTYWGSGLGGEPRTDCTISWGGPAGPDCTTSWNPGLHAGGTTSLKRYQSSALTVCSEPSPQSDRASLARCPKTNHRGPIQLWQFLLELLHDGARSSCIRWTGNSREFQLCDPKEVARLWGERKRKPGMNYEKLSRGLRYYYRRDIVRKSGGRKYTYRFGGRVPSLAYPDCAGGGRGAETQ
# In short: as §1
# ELF3 = biological target: T11, ELF3 (Homo sapiens, UniProt P78545 1-371); details: protein: recombinant; tags: N-terminal GST; dsDNA, one strand shown
# T11 sequence: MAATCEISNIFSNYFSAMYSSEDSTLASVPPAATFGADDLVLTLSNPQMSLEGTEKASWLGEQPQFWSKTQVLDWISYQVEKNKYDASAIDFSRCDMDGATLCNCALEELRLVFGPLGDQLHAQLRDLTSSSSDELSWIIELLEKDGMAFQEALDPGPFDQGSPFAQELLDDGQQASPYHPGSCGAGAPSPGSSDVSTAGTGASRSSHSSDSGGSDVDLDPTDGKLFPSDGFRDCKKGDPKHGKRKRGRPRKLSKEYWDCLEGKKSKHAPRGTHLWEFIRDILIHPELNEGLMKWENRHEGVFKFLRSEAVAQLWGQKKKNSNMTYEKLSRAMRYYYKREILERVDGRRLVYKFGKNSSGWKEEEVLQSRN
# In short: as §1
# CRX = CRX (Homo sapiens, UniProt O43186 1-299); details: protein: recombinant; tags: N-terminal GST; dsDNA, one strand shown
# CRX, sequence (O43186 whole entry): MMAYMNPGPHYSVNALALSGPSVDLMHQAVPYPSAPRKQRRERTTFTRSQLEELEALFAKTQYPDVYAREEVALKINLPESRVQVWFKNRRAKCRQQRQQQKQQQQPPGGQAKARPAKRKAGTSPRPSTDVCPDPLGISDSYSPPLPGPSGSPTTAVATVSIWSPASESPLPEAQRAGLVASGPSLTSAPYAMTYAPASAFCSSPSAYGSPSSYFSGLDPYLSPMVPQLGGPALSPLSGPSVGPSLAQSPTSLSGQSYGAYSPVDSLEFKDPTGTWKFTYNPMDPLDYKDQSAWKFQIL
# In short: as §1
# ETV1 = ETV1 (Homo sapiens, UniProt P50549 1-477); details: protein: recombinant; tags: N-terminal GST; dsDNA, one strand shown
# ETV1, sequence (P50549 whole entry): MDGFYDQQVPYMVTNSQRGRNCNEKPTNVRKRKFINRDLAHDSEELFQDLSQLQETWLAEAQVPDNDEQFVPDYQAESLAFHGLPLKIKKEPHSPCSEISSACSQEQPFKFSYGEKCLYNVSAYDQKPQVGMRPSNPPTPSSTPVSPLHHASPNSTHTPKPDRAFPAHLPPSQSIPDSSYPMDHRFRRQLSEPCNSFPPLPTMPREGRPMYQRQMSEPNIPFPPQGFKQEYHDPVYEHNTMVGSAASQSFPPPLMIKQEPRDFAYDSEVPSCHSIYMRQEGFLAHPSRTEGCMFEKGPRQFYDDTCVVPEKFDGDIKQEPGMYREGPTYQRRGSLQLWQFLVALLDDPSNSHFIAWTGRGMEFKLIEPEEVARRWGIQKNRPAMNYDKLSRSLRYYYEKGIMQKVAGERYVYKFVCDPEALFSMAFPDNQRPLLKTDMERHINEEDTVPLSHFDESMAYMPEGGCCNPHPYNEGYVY
# In short: as §1
sequence,measurement,setting,value
TATCAT,binding signal,FLI1,"1.25 fold enrichment (6-mer frequency, TF over GST control)"
same,binding signal,ELK1,"1.18 fold enrichment (6-mer frequency, TF over GST control)"
same,binding signal,GABPA,"1.3 fold enrichment (6-mer frequency, TF over GST control)"
same,binding signal,ERG,"1.13 fold enrichment (6-mer frequency, TF over GST control)"
same,binding signal,ELF1,"1.15 fold enrichment (6-mer frequency, TF over GST control)"
same,binding signal,EHF,"1.21 fold enrichment (6-mer frequency, TF over GST control)"
same,binding signal,SPI1,"1.13 fold enrichment (6-mer frequency, TF over GST control)"
same,binding signal,SPIB,"1.11 fold enrichment (6-mer frequency, TF over GST control)"
same,binding signal,ELK3,"1.17 fold enrichment (6-mer frequency, TF over GST control)"
same,binding signal,FEV,"1.16 fold enrichment (6-mer frequency, TF over GST control)"
same,binding signal,ETV5,"1.07 fold enrichment (6-mer frequency, TF over GST control)"
same,binding signal,HSF1,"1.16 fold enrichment (6-mer frequency, TF over GST control)"
same,binding signal,SPIC,"1.25 fold enrichment (6-mer frequency, TF over GST control)"
same,binding signal,ELF4,"1.21 fold enrichment (6-mer frequency, TF over GST control)"
same,binding signal,ELK4,"1.16 fold enrichment (6-mer frequency, TF over GST control)"
same,binding signal,ETV2,"1.24 fold enrichment (6-mer frequency, TF over GST control)"
same,binding signal,ELF3,"1.11 fold enrichment (6-mer frequency, TF over GST control)"
same,binding signal,CRX,"1.41 fold enrichment (6-mer frequency, TF over GST control)"
same,binding signal,ETV1,"1.13 fold enrichment (6-mer frequency, TF over GST control)"
